A selection: hits, their analogues and other compounds. The true share with any hit is near 1.3%.
PfHsp40 yeast = rescue of yeast from PfHsp40 toxicity, primary screen, S. cerevisiae, ATP luminescence. S. cerevisiae expressing PfHsp40, growth rescue. growth rescue, % at 12.5 µM. 340,000 compounds, 0.68% hits. AID 504582, 2011; in the data active = growth rescue above about 28%, passing the limit was not always enough;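 also: yeast W303a lacking pdr1 and pdr3 grown in galactose medium; growth measured after three days at 30 °C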
Sa ugtP lethal = growth inhibition of ugtP-null S. aureus, primary screen, RN4220 ugtP deletion, OD600. 16 h. growth inhibition, % (test concentration not listed). 330,000 compounds, 0.54% hits. AID 1259309, 2017; in the data active = growth inhibition above about 68%;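 also: plate controls were untreated wells for no effect and antibiotic for full effect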
3CLpro inhibitor = SARS-CoV 3CLpro protease inhibitors, primary screen, biochemical, quenched FRET | inhibition, % at 6 µM | Replicase polyprotein 1ab (Severe acute respiratory syndrome coronavirus), P0C6X7 | recombinant SARS-CoV 3CLpro, quenched FRET peptide cleavage | 290,000 compounds, 0.14% hits; in the data active = inhibition above about 12%
BJeLR viability = MLPCN primary cell-based screen for lethality selective to Ras in HRASV12 cells. BJeLR (HRASV12) viability, CellTiter-Glo ATP luminescence, 48 h. inhibition, % (no concentration beside the values). 300,000 compounds, 0.17% hits. AID 1554, 2009; in the data active = inhibition above about 50%
Sa RN4220 lethal = growth inhibition of S. aureus RN4220, primary screen, OD600; 16 h; inhibition, % (concentration not given with the values); 330,000 compounds, 0.33% hits; in the data active = inhibition above about 85%;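 also: plate controls were untreated cells for no effect and reference antibiotic for full effect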
* = called active by the depositor; ! = not active in a repeat.

Screening Cc1ccc2c(c1)c(C1=c3ccccc3=NC1=O)c(O)n2C returned PfHsp40 yeast 0.9, Sa ugtP lethal 97.3*, 3CLpro inhibitor 0.1, BJeLR viability 8.4 and Sa RN4220 lethal 97.6*.
CC(NC(=O)c1cn(C)c2ccc(S(=O)(=O)N3CCCC3)cc2c1=O)c1ccc2c(c1)OCCO2 (stereo unspecified) was read as PfHsp40 yeast 42.4*, Sa ugtP lethal 3.2, 3CLpro inhibitor 0.0, BJeLR viability -8.2 and Sa RN4220 lethal 0.9.
`CC1=C/C(=N\OS(=O)(=O)c2ccccc2)C(C(C)C)=CC1=O` gave PfHsp40 yeast 46.3* and 3CLpro inhibitor 0.5.
Cc1c(Br)cc(-c2nnco2)cc1Br was read as PfHsp40 yeast 1.2, Sa ugtP lethal 6.2, 3CLpro inhibitor -3.0, BJeLR viability 1.3 and Sa RN4220 lethal 4.5.
`Cc1ccc(-n2c(CNCc3ccc(F)cc3)nc3ccccc3c2=O)cc1` gave PfHsp40 yeast 55.1*, Sa ugtP lethal 1.6, 3CLpro inhibitor 3.6, BJeLR viability 2.5 and Sa RN4220 lethal 0.8.
For O=[N+]([O-])c1ccccc1/C=N/Nc1nnc(-c2ccccc2)c(-c2ccccc2)n1 the results were PfHsp40 yeast 42.2*, 3CLpro inhibitor 1.0 and BJeLR viability 1.3.
For COc1ccccc1C(=O)OC1CCCN(C)C1 (stereo unspecified) the results were PfHsp40 yeast -1.3, Sa ugtP lethal 15.4, 3CLpro inhibitor -2.7, BJeLR viability -5.2 and Sa RN4220 lethal 4.6.
Screening FC(F)(F)c1cc(CCN2C(=S)NC[C@@H]2Cc2ccccc2)cc(C(F)(F)F)c1 returned PfHsp40 yeast 47.6*, 3CLpro inhibitor 4.2 and BJeLR viability -10.4.
`COc1ccccc1CNn1c(-c2cccc(C)c2)nc2ccccc2c1=O` gave PfHsp40 yeast 42.2*, Sa ugtP lethal -10.7, 3CLpro inhibitor -1.7, BJeLR viability 3.0 and Sa RN4220 lethal 2.9.
For c1cnc2c(c1)ccc1cccnc12 the results were PfHsp40 yeast 57.1*, Sa ugtP lethal -4.9, 3CLpro inhibitor 0.1, BJeLR viability 56.1*! and Sa RN4220 lethal 1.6.
For Cc1cc(C)cc(Oc2ccccc2C=NO)c1 the results were Sa ugtP lethal 87.4* and Sa RN4220 lethal -2.8.
Screening Cc1ccc(NC(=O)c2cc(N3C(=O)C=CC3=O)ccc2N2CCOCC2)cc1Cl returned PfHsp40 yeast 36.1*, Sa ugtP lethal 33.8, 3CLpro inhibitor 1.5, BJeLR viability 1.5 and Sa RN4220 lethal 7.6.
C=CCn1c(=O)c(C(=O)Nc2cc(C)ccn2)c(O)c2ccccc21 was read as PfHsp40 yeast -1.1, Sa ugtP lethal 24.5, 3CLpro inhibitor -2.2, BJeLR viability -7.3 and Sa RN4220 lethal 6.9.
Screening O=C(OCC(=O)N1CCCC1=O)c1cc(Cl)ccc1O returned PfHsp40 yeast -0.8, Sa ugtP lethal 4.2, BJeLR viability 11.6 and Sa RN4220 lethal 2.3.
`CC(=O)Nc1cccc(NC(=O)CSc2ccc(-c3ccccn3)nn2)c1` gave PfHsp40 yeast 438.4*, Sa ugtP lethal 7.1, 3CLpro inhibitor -4.5, BJeLR viability -18.9 and Sa RN4220 lethal -5.2.
CCCCCC[N+](C)(C)CC/C=C1/c2ccccc2Sc2ccc(Cl)cc21 was read as PfHsp40 yeast 0.0, Sa ugtP lethal 98.6*, 3CLpro inhibitor 3.5, BJeLR viability -2.9 and Sa RN4220 lethal 100.2*.
Screening O=C(Cn1ncc2c3ccccc3n(Cc3ccccc3F)c2c1=O)NC1CC1 returned PfHsp40 yeast 0.6, Sa ugtP lethal 7.5, 3CLpro inhibitor -2.0, BJeLR viability -2.2 and Sa RN4220 lethal 1.7.
Screening CCc1ccc(NC(=O)CSc2ccc(-c3cccnc3)nn2)cc1 returned PfHsp40 yeast -0.2, Sa ugtP lethal 20.4, 3CLpro inhibitor 0.9, BJeLR viability -8.0 and Sa RN4220 lethal 2.2.
For CCCCCCSc1ccc(-c2nc3ccccn3c2NCCCC)cc1 the results were PfHsp40 yeast 323.6*, Sa ugtP lethal 14.8, BJeLR viability 4.8 and Sa RN4220 lethal 2.6.
`CCc1cc2c(NCC3CCCO3)nc(C)nc2s1` (stereo unspecified) gave PfHsp40 yeast 0.2, Sa ugtP lethal -1.6, 3CLpro inhibitor 2.4, BJeLR viability 4.6 and Sa RN4220 lethal 5.5.
`Clc1cc2nc3ccccn3c2cc1Cl` gave PfHsp40 yeast 151.8*, Sa ugtP lethal 8.6, 3CLpro inhibitor -5.8, BJeLR viability -4.1 and Sa RN4220 lethal 0.1.
Screening O=C(Cn1ccc2ccccc2c1=O)NCCC(=O)NC1CCN(Cc2ccccc2)CC1 returned PfHsp40 yeast -1.0, Sa ugtP lethal 3.6, 3CLpro inhibitor 5.1, BJeLR viability 3.8 and Sa RN4220 lethal 0.9.
`O=c1[nH]sc2ccccc12` gave PfHsp40 yeast 1.9, Sa ugtP lethal 11.4, 3CLpro inhibitor -2.0, BJeLR viability -10.7 and Sa RN4220 lethal -1.8.
Screening CC1(C)SC2C(NC(=O)Cc3ccccc3)C(=O)N2C1C(=O)O (stereo unspecified) returned Sa ugtP lethal 98.8* and Sa RN4220 lethal 100.4*.
Cc1ccc(NC(=S)Nc2cccc3ccccc23)cc1F was read as PfHsp40 yeast -1.5, Sa ugtP lethal 2.9, 3CLpro inhibitor 2.0, BJeLR viability 4.6 and Sa RN4220 lethal -4.8.
For O=C(COC(=O)c1ccc([N+](=O)[O-])o1)Nc1ccc(Br)cc1F the results were PfHsp40 yeast inconclusive, Sa ugtP lethal 12.2 and Sa RN4220 lethal 11.5.
COc1ccc(-c2sc3ccc(OC)cc3c2C#CCCO)cc1 was read as PfHsp40 yeast 46.2*, 3CLpro inhibitor -3.5 and BJeLR viability -0.1.
CCOC(=O)CCn1nc(-c2ccccc2)cc1N was read as PfHsp40 yeast 0.1, Sa ugtP lethal -1.0, 3CLpro inhibitor 3.9, BJeLR viability -3.3 and Sa RN4220 lethal 5.2.
For CCOC(=O)c1c(-c2ccccc2)csc1NC(=O)c1cccc(N2C(=O)CCC2=O)c1 the results were PfHsp40 yeast 0.5, Sa ugtP lethal -4.1, 3CLpro inhibitor 5.6, BJeLR viability -0.8 and Sa RN4220 lethal -1.7.
Screening S=C(NCCc1ccc(Cl)cc1)NC1CCCC1 returned PfHsp40 yeast 16.9, Sa ugtP lethal -2.9, 3CLpro inhibitor -2.7, BJeLR viability -3.9 and Sa RN4220 lethal 3.7.
Screening CC(=O)O/C(=C1\CC2C3CC=C4CC(OC(C)=O)CCC4(C)C3CCC2(C)C1=O)C(F)(F)F (stereo unspecified) returned PfHsp40 yeast 8.8, Sa ugtP lethal 99.6* and Sa RN4220 lethal 99.9*.

Source: PubChem BioAssay (several laboratories)
